Results filed as inconclusive are left out. Entries that show only a call come without a potency. Activity calls are given as the source filed them. Calls follow the shape of the dose curve; as a rule, active = well fitted cell-killing curve with a large enough effect; inconclusive = small, poorly fitted or top-dose-only effect, or effect the other way; inactive = no such curve, though single readings can be large or run the other way.
Assay: Viability qHTS for spleen associated tyrosine kinase inhibitor (SYKi) naive MV4-11 cells (AID 1963823); also: nearly all actives have a fitted effect of over 40% in size
Details: MV4-11 AML viability, CellTiter-Glo luminescence, 72 h; series mostly up to 45 µM
In short: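 Seeding of 500 SYKi-naive MV4-11 cells per well onto pre-dispensed compounds preceded a 72 hr incubation at 37 C. Luminescent CellTiter-Glo signal, read after 10 min at room temperature, reflected viable cells.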
Potency is read from the fitted curve at half-maximal effect.

| Structure (SMILES) | Potency |
| --- | --- |
| C[N+]1(C)[C@@H]2CC[C@H]1CC(OC(=O)C(O)c1ccccc1)C2 (stereo partly drawn) | inactive |
| CN1C(CSCC(F)(F)F)Nc2cc(Cl)c(S(N)(=O)=O)cc2S1(=O)=O (stereo not drawn) | inactive |
| COC(=O)C1=COC(O[C@@H]2O[C@H](CO)[C@@H](O)[C@H](O)[C@H]2O)[C@@H]2[C@@](C)(O)[C@@H](OC(=O)/C=C/c3ccccc3)C[C@]12O (stereo partly drawn) | inactive |
| O=C(Nc1ccccc1-c1cn2c(CN3CCNCC3)csc2n1)c1ccc2ccccc2n1 | 10.3 µM (active) |
| C=C1CC[C@@H]2[C@](C)(CO)[C@H](O)CC[C@@]2(C)[C@@H]1CC(O)C1=CCOC1=O (stereo partly drawn) | 9.04 µM (active) |
| COc1ccc(C(O[C@@H]2O[C@H](CO)[C@@H](O)[C@H](O)[C@H]2O)C(CO)Oc2ccc(/C=C/CO)cc2OC)cc1O (stereo partly drawn) | inactive |
| CC(=O)OC1C(O)CC2(C)C(CCC3(C)C2CC=C2C4C5(CCC(CO[C@@H]6O[C@H](CO)[C@@H](O)[C@H](O)[C@H]6O)(OC5=O)C4(C)O)C(O)CC23C)C1(C)C (stereo partly drawn) | inactive |
| CC(CO[C@@H]1O[C@H](COC(=O)/C=C/c2ccc(O)c(O)c2)[C@@H](O)[C@H](O)[C@H]1O)C1(O)COC(=O)C1 (stereo partly drawn) | inactive |
| COc1ccc(NC(=O)c2ccc(-c3ccc(-c4nnc(C)o4)cc3C)cc2)cc1N1CCN(C)CC1 | 23.1 µM (active) |
| O=C(NCC(=O)N1CCCC1)Nc1ccc2ccccc2c1 | 5.8 µM (active) |
| Cc1occc1C(=O)n1ccnc1 | inactive |
| COc1ccc(NC(=O)C2C[C@H](C)CC[C@H]2C(C)C)cc1 (stereo partly drawn) | inactive |
| CC(c1ncncc1F)C(O)(Cn1cncn1)c1ccc(F)cc1F (stereo not drawn) | inactive |

From PubChem BioAssay (NCATS)
